About 79,000 compounds went through this panel and 15% of them were active in at least one assay; those are over-represented in the sample as a whole. A number with no mark means an inactive call. Activity calls are given as the source filed them. Cut-off read from the data, not from the text of the source: active = growth inhibition above about 70%; inactive = the rest.
Test: NCI Yeast Anticancer Drug Screen. Data for the cln2 rad14 strain (AID 165);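 note: 0% = growth equal to vehicle treated cultures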
Conditions: S. cerevisiae cln2 rad14 strain, hits give high values
Method: Growth inhibition of yeast strains with defined genetic alterations is measured as a screen for potential anti-cancer activity. Selected strains with alterations in DNA damage repair or cell cycle control were exposed to compounds and growth inhibition was measured relative to vehicle treated controls. The strain used in this assay is cln2 rad14

[1] = at 5.0 µM (retest, dose inferred, filed as 0.5)
[2] = at 50.0 µM (retest, dose inferred, filed as 5.0)

Structure (SMILES)	growth inhibition [1]	growth inhibition [2]	growth inhibition (at 50.0 µM)
Cc1ccc(S(=O)(=O)N/N=C/C2(c3ccccc3)c3ccccc3-c3ccccc32)cc1	45%	90% (active)	16.1%
C=Cc1cnc([N+](=O)[O-])n1C	39%	93% (active)	90.2% (active)
O=[N+]([O-])c1cccc2nc3ccccc3c(NCCc3cccc[n+]3[O-])c12	85% (active)	99% (active)	95.2% (active)
O=C(CNS(=O)(=O)Cc1ccccc1)NNc1ccccc1	8%	33%	60%
O=C1c2c(O)cccc2-c2nn(CCNCCO)c3ccc(NCCNCCO)c1c23	26%	14%	-7.2%
COCCCN(Cc1cc(OC)c(OC)c(OC)c1)C(=S)Nc1cccc(Cl)c1	41%	46%	17.4%
N#CSC1CCCCNC1=O (stereo not given)	-58%	-13%	52.5%
CCOc1ccc(C(=O)CCC(=O)O)c(C)c1	-12%	44%	
O=C1C=CC(=Nc2ccccc2)c2ccccc21	-17%	32%	24.6%
Cc1cc(C)c(N2C(=O)CC(Sc3ccccc3N)C2=O)c(C)c1 (stereo not given)	34%	76% (active)	6.4%
CCN(CC)CCNC(=O)c1nn(-c2ccc(Cl)cc2)c2c1CCc1cc(OC)ccc1-2	2%	39%	28.8%
CCC(NC(C)c1ccccc1)C(=O)c1ccc(OCc2ccccc2)c(OCc2ccccc2)c1 (stereo not given)	-9%	30%	0.35%
O=C1NC(c2c(Cl)cccc2Cl)Nc2ccccc21 (stereo not given)	12%	90% (active)	
CCC(=O)N(c1ccccc1)C(C)CN1CCC(O)(c2cccc(C(F)(F)F)c2)CC1 (stereo not given)	7%	43%	18.6%
